# Experimental data published in the supplement of paper PMC10849652.
# Of roughly 7,900 targets only a part is listed; those with a hit were picked by preference. About 0.6% of all pairs of compound and target were hits. Values without a mark were called inactive.
# Tests used:
# Assay in all cases: log2 fold change, soluble protein after heating vs DMSO (PISA); higher = thermal stabilisation; K562 cells, 10 uM, 30 min; active = over 0.2 and 3.5 SD of the protein, either way, in both replicates (recomputed)
# [1] = compound: COC1=CC=C(C=C1)CN2C=CC3=C2C=C(C=C3)C(=O)NO
# Procedure, shortened: (§1)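 Values are thermal stability changes relative to control samples and are taken from duplicates. They are stated as log2 fold changes. Before quantification by TMTpro 16plex LC-MS/MS with equalised channel sums, K562 cells at 2×10^6 cells/mL were treated with 10 μM compound for 30 min, heated in aliquots for 3 min across 48°C-58°C, pooled, extracted in PBS with 0.5% NP-40 at 4°C, and centrifuged at 21,000xg for 90 min to give the soluble supernatant.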
# [2] = compound: CON(C)C(=O)N1N=C(c2cc(F)ccc2F)S[C@@]1(CCCN)c1ccccc1 [filanesib]
# Procedure, shortened: as §1
# [3] = compound: CO[C@H]1C[C@@H]2CC[C@@H](C)[C@@](O)(O2)C(=O)C(=O)N2CCCC[C@H]2C(=O)O[C@H]([C@H](C)C[C@@H]2CC[C@H](n3cnnn3)[C@H](OC)C2)CC(=O)[C@H](C)/C=C(\C)[C@@H](O)[C@@H](OC)C(=O)[C@H](C)C[C@H](C)/C=C/C=C/C=C/1C [zotarolimus]
# Procedure, shortened: as §1
# [4] = compound: COc1cc(C(=O)O)ccc1NC(=O)[C@@H]1N[C@@H](CC(C)(C)C)[C@](C#N)(c2ccc(Cl)cc2F)[C@H]1c1cccc(Cl)c1F [idasanutlin]
# Procedure, shortened: as §1
# [5] = compound: COc1cc(Nc2ncc3c(n2)-c2ccc(Cl)cc2C(c2c(F)cccc2OC)=NC3)ccc1C(=O)O [alisertib]
# Procedure, shortened: as §1
# [6] = compound: COc1cc2nc(-c3cc(F)ccc3O)nc(N[C@@H]3CNC[C@H]3C(C)(C)O)c2cc1OC
# Procedure, shortened: as §1
# [7] = compound: COc1cc2ncnc(Nc3ccc(F)c(Cl)c3)c2cc1OCCCN1CCOCC1 [gefitinib]
# Procedure, shortened: as §1
# [8] = compound: COc1cccc2cc(-c3nc([C@H]4CC[C@H](C(=O)O)CC4)n4ncnc(N)c34)[nH]c12
# Procedure, shortened: as §1
# [9] = compound: CS(=O)(=O)CCNCc1ccc(-c2ccc3ncnc(Nc4ccc(OCc5cccc(F)c5)c(Cl)c4)c3c2)o1 [lapatinib]
# Procedure, shortened: as §1
# [10] = compound: CS(=O)(=O)N1CCN(Cc2cc3nc(-c4cccc5[nH]ncc45)nc(N4CCOCC4)c3s2)CC1 [pictilisib]
# Procedure, shortened: as §1
# [11] = compound: CS(=O)(=O)c1ccc(-c2cnc(N)c(C(=O)Nc3ccccc3)n2)cc1
# Procedure, shortened: as §1
# [12] = compound: C[C@@H](Oc1cc(-c2cnn(C3CCNCC3)c2)cnc1N)c1c(Cl)ccc(F)c1Cl [crizotinib]
# Procedure, shortened: as §1
# [13] = compound: C[C@@H]1COCCN1C2=NC(=NC(=C2)C3(CC3)S(=O)(=O)C)C4=C5C=CNC5=CC=C4
# Procedure, shortened: as §1
# [14] = compound: C[C@H](C1=CC=C(C=C1)C(=O)NC2=C3C=CNC3=NC=C2)N
# Procedure, shortened: as §1
# [15] = compound: C[C@H](Nc1ncnc2nc[nH]c12)c1cc2cccc(Cl)c2c(=O)n1-c1ccccc1 [duvelisib]
# Procedure, shortened: as §1
# [16] = compound: Cc1cc(Nc2cc(CN3CCOCC3)c3nc(C)c(Cc4ccc(Cl)cc4F)n3n2)n[nH]1 [gandotinib]
# Procedure, shortened: as §1
# [17] = compound: Cc1cc(Nc2cc(N3CCN(C)CC3)nc(Sc3ccc(NC(=O)C4CC4)cc3)n2)n[nH]1 [tozasertib]
# Procedure, shortened: as §1
# [18] = compound: Cc1cc(SCc2sc(-c3ccc(C(F)(F)F)cc3)nc2C)ccc1OCC(=O)O
# Procedure, shortened: as §1
# [19] = compound: Cc1ccc(-n2nc(C(C)(C)C)cc2NC(=O)Nc2ccc(OCCN3CCOCC3)c3ccccc23)cc1 [doramapimod]
# Procedure, shortened: as §1
# [20] = compound: Cc1ccc(C(=O)N(CCCN)[C@@H](c2nc3cc(Cl)ccc3c(=O)n2Cc2ccccc2)C(C)C)cc1 [ispinesib]
# Procedure, shortened: as §1
# UniProt Q01970, sequence (Q01970 whole entry, looked up): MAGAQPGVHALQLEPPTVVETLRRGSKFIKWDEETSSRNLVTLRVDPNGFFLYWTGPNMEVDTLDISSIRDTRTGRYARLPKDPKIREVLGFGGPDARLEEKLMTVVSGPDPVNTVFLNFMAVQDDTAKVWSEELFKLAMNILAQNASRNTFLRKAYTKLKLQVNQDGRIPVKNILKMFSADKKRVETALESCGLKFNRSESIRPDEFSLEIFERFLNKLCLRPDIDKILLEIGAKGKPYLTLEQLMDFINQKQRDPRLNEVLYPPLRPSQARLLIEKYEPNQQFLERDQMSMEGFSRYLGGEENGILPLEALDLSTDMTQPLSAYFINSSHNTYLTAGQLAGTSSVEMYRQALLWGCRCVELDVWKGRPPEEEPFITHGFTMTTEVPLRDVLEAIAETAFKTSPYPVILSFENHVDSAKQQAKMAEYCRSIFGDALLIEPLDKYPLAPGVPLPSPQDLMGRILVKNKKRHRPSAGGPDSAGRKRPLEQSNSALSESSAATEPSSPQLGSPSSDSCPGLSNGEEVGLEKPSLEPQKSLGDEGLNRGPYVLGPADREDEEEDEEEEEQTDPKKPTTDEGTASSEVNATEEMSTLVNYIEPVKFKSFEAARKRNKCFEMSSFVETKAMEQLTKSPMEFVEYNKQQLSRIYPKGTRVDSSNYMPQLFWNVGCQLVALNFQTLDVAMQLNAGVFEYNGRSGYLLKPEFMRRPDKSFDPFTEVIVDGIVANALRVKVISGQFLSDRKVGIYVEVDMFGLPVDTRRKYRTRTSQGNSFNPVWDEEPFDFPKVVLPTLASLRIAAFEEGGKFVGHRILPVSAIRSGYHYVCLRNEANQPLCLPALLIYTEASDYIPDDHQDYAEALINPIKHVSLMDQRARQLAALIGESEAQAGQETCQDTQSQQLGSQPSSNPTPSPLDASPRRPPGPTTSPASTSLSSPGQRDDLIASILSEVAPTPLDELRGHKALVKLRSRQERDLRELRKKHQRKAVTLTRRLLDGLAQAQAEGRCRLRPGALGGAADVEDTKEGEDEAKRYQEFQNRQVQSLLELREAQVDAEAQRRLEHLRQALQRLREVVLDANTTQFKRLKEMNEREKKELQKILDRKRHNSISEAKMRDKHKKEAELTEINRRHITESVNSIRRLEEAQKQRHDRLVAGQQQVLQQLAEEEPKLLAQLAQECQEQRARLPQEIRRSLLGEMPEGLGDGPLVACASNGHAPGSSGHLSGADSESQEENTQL
# UniProt P27986, sequence (P27986 whole entry, looked up): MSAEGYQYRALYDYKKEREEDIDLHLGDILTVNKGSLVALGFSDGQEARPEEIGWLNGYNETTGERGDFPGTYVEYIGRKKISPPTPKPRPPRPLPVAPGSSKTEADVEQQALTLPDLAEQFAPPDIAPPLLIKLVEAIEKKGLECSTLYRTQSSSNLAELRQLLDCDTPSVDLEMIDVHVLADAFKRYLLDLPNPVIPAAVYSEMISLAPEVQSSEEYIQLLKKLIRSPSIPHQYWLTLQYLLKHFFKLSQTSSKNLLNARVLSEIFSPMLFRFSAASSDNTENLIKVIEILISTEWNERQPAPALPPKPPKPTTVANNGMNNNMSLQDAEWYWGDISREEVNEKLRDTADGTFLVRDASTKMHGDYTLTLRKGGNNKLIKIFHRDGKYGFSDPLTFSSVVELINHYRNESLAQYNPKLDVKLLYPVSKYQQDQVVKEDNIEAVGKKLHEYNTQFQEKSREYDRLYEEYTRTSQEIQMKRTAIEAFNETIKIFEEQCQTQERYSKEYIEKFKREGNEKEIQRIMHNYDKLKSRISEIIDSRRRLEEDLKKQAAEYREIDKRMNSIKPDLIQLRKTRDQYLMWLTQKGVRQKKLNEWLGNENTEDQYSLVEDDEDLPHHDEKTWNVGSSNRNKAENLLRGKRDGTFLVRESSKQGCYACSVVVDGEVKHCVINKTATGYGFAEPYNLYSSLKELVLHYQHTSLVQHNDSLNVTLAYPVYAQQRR
# UniProt P31323, sequence (P31323 whole entry, looked up): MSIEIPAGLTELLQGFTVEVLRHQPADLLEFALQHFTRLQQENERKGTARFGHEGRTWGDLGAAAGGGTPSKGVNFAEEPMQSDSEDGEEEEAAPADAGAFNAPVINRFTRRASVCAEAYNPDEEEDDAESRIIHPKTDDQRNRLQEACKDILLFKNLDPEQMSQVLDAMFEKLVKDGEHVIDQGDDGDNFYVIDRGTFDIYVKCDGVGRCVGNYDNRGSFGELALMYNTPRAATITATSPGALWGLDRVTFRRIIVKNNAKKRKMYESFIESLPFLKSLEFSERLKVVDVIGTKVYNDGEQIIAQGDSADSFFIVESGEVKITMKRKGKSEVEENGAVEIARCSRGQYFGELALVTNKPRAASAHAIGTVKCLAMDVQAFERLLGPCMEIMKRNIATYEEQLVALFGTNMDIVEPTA
# UniProt P09874, sequence (P09874 whole entry, looked up): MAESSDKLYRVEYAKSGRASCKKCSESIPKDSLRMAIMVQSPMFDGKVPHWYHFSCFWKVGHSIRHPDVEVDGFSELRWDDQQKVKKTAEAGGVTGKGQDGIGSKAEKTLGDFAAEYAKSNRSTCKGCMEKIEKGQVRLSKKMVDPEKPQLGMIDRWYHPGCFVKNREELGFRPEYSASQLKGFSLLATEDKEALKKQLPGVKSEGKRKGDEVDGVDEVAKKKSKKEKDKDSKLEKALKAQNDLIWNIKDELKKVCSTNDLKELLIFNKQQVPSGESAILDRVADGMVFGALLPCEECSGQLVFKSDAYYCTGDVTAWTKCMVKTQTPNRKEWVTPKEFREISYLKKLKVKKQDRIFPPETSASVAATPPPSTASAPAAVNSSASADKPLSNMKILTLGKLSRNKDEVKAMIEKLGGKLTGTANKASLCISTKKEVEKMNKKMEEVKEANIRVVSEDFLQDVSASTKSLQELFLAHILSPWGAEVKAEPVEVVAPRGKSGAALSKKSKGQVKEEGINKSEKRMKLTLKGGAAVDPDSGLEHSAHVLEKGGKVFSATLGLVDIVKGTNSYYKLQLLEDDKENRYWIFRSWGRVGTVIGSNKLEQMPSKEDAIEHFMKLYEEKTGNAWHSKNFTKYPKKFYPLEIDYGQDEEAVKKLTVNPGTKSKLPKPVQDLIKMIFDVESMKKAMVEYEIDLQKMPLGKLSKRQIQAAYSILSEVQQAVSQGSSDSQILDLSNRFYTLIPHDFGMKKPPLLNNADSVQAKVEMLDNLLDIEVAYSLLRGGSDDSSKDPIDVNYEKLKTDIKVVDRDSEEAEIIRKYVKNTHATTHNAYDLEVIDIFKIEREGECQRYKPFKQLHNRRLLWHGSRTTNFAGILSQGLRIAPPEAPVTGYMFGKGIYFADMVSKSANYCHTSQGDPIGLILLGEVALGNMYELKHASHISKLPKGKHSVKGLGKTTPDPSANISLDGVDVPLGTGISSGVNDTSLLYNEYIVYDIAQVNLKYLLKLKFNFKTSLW
# UniProt P48426, sequence (P48426 whole entry, looked up): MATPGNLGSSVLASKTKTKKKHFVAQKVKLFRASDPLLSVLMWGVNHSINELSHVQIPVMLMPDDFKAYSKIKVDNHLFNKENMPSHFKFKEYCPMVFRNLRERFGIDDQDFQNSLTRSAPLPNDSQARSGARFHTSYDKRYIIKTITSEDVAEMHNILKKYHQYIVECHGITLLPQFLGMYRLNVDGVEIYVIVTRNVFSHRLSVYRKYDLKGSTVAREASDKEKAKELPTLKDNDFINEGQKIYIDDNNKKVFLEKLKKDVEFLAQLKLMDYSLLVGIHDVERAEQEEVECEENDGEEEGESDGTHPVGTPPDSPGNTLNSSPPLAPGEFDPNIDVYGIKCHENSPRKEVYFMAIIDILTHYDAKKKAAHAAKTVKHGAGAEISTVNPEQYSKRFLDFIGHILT
# UniProt P11498, sequence (P11498 whole entry, looked up): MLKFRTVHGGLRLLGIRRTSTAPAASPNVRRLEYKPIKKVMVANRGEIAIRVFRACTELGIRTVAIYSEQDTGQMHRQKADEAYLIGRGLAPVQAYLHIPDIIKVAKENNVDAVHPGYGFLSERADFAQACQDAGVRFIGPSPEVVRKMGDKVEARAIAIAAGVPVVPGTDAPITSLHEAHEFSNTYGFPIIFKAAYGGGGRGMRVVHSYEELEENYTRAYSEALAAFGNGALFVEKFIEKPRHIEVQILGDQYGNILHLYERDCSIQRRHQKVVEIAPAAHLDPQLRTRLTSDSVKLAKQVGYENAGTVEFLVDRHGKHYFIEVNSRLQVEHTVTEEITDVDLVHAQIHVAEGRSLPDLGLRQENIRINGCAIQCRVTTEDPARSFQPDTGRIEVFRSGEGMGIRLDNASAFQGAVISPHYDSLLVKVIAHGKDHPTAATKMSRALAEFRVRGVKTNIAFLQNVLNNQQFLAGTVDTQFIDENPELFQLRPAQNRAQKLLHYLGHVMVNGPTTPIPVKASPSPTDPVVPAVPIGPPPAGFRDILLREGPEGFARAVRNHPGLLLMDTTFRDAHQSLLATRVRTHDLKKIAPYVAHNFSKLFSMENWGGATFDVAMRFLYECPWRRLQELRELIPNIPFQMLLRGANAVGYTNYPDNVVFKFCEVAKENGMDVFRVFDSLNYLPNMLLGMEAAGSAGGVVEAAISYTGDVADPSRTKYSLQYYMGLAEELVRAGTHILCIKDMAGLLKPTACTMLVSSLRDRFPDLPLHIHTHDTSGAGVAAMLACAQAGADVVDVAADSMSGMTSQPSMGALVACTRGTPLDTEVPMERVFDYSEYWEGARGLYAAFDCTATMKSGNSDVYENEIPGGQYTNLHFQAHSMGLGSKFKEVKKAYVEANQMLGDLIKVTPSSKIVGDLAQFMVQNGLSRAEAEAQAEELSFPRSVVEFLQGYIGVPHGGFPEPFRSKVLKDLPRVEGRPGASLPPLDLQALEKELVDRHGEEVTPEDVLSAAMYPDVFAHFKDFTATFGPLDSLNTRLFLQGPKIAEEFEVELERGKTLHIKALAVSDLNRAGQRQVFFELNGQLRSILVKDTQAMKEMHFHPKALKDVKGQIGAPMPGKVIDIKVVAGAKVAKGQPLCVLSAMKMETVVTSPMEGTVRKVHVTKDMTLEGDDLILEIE
Target,log2 fold change [1],log2 fold change [2],log2 fold change [3],log2 fold change [4],log2 fold change [5],log2 fold change [6],log2 fold change [7],log2 fold change [8],log2 fold change [9],log2 fold change [10],log2 fold change [11],log2 fold change [12],log2 fold change [13],log2 fold change [14],log2 fold change [15],log2 fold change [16],log2 fold change [17],log2 fold change [18],log2 fold change [19],log2 fold change [20]
PSMC5 (UniProt P62195),-0.024,0.037,-0.018,0,-0.019,-0.053,-0.025,-0.031,0.052,-0.05,0.025,0.001,-0.07,0.057,-0.028,0.017,0.04,0.036,0.028,-0.007
POLR2A (UniProt P24928),-0.005,-0.021,-0.026,-0.054,0.001,0.258 (active),0.015,0.042,0,0.05,0.027,0.231,0.049,0.21,0.06,0.321 (active),-0.026,0.023,-0.009,0.006
PLCB3 (UniProt Q01970),-0.004,-0.118,0.007,-0.044,-0.05,-0.008,-0.003,0.013,-0.028,0.055,0,-0.07,0.014,0.013,0.019,0.031,0.041,0.034,0.014,-0.078
PSMD12 (UniProt O00232),-0.015,0.047,0.013,-0.025,-0.096,-0.07,-0.018,-0.067,0.096,-0.059,0.053,0.009,-0.03,0.073,-0.053,0.029,0.068,0.057,0.019,0.003
PRKAR2B (UniProt P31323),-0.032,0.06,0.153,0.05,-0.007,-0.63 (active),-0.026,-0.024,0.048,-0.056,-0.026,-0.108,-0.067,-0.136,0.007,-0.271,0.026,0.112,0.073,-0.001
PPIL4 (UniProt Q8WUA2),-0.001,0.116,0.032,0.101,-0.003,0.015,0.002,-0.005,0.02,0.018,-0.022,-0.013,0.027,-0.01,0.025,0,-0.026,0.021,0.019,-0.017
POLR2D (UniProt O15514),0.02,0.009,-0.029,-0.083,-0.159,-0.021,-0.001,0.043,0.017,-0.026,0.006,0.192,-0.08,0.038,0.065,0.158,-0.012,-0.068,-0.024,0.017
PC (UniProt P11498),0.05,0.08,-0.04,-0.372 (active),-0.039,0.14,0.024,0.014,-0.011,0.09,0.033,0.103,0.199,0.167,0.01,-0.143,-0.048,0.024,0.008,0.186
PDE2A (UniProt O00408),0.172,-0.118,0.001,-0.089,-0.053,0.134,-0.004,0.027,-0.014,0.148,-0.064,0.004,0.223,-0.108,0.034,0.117,-0.105,0.045,-0.026,-0.067
PRKACB isoform 2 (UniProt P22694),-0.045,-0.098,0.021,-0.01,-0.037,0.124,0.015,0.03,-0.018,-0.018,-0.009,-0.145,0.033,-0.039,0.009,-0.091,-0.02,0.047,0.028,-0.043
PPP4R3B (UniProt Q5MIZ7),-0.01,-0.004,0.014,-0.039,0.048,0,-0.034,-0.034,0.047,0.076,-0.003,0.124,0.064,-0.035,0.048,-0.075,0.149,0.056,0,0.056
PIK3R1 (UniProt P27986),0.01,-0.041,-0.002,-0.027,-0.075,0.054,0.045,0.014,-0.005,0.048,0.033,-0.044,0.002,0.022,0.232 (active),-0.038,-0.026,0.051,0.056,-0.079
PDCD2L (UniProt Q9BRP1),0.085,0.014,-0.033,-0.031,-0.033,0,-0.09,-0.018,-0.048,-0.062,-0.059,-0.048,-0.083,0.068,0.053,0.225,-0.007,0.097,-0.058,0.062
PARP1 (UniProt P09874),0.091,-0.043,0.048,-0.047,0.039,0.147,0.062,-0.062,-0.082,0.008,0.088,0.037,0.007,0.012,0.102,-0.029,0.08,0.165,-0.065,-0.126
RAB11FIP1 (UniProt Q6WKZ4),-0.024,0.004,0,-0.015,0.368,-0.03,-0.009,0.007,0.01,-0.107,-0.071,-0.096,-0.001,-0.038,0.004,-0.01,0.057,-0.003,0.047,-0.251 (active)
PIP4K2A (UniProt P48426),0.022,0.006,-0.002,-0.11,-0.018,0.379 (active),0.017,0.314,-0.054,0.132,0.411 (active),-0.032,0.027,0.013,-0.126,-0.084,-0.007,0.042,0.026,-0.052
